Data taken from PubChem BioAssay (Tox21).
Results filed as inconclusive are left out. Calls of active or inactive are those of the source. Unless noted, calls follow the shape of the full dose curve.

Experiments:
[1] = qHTS assay to identify small molecule antagonists of the vitamin D receptor (VDR) signaling pathway - cell viability counter screen (AID 743225; active = well fitted curve in the direction sought with a large enough effect in the repeat runs; an effect the other way counts as inactive or inconclusive; also: nearly all actives have a fitted effect of over 50% in size; also: potency is read from the fitted curve at half-maximal effect)
Method in brief: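 VDR-bla HEK 293T cells, 4 h pre-incubation at 37C, then compound plus 1-alpha,25-dihydroxyvitamin D3 (3 nM final) for 16 h. After the beta-lactamase FRET read, CellTiter-Glo was added to the same wells; luminescence after 30 min at room temperature.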

[2] = qHTS assay to identify small molecule agonists of the NFkB signaling pathway - cell viability counter screen (AID 1159515); also: nearly all actives have a fitted effect of over 55% in size; also: potency is read from the fitted curve at half-maximal effect; as to activity, negative = cytotoxic: series mostly up to about 61 µM; % is scaled to controls: 0 for no effect and ±100 for the full control effect
Method in brief: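 Counter screen run alongside the NFkB-bla agonist assay: ME-180 reporter cells exposed to compounds for 5 hr, then lysed with CellTiter-Glo in the same wells. Luminescence, read after 30 min, reflects viable cells.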

[3] = qHTS assay to identify small molecule agonists of the endoplasmic reticulum stress response signaling pathway (AID 1159516; active = well fitted activation curve with a large enough effect in the signal ratio in the repeat runs, not every such curve was filed as active; the % refers to the signal ratio; also: % is scaled to controls: 0 for no effect and ±100 for the full control effect)
Method in brief: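 For this screen, HeLa cells stably carrying beta-lactamase under the ER stress response element received test compounds, positive controls or DMSO for 5 hr at 37 C; B/G FRET substrate was then added and dual-wavelength emission recorded.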

[4] = qHTS assay to identify small molecule agonists of the endoplasmic reticulum stress response signaling pathway - cell viability counter screen (AID 1159517); also: series mostly up to about 61 µM; % is scaled to controls: 0 for no effect and ±100 for the full control effect; nearly all actives have a fitted effect of over 50% in size
Method in brief: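 In parallel with the ESRE reporter read, cytotoxicity was scored by CellTiter-Glo luminescence (30 min, room temperature) on HeLa ESRE-bla cells dosed for 5 hr.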

[5] = qHTS assay to identify small molecule antagonists of the retinoid-related orphan receptor gamma (ROR-gamma) signaling pathway - cell viability counter screen (AID 1159520; active = well fitted curve in the direction sought with a large enough effect in the repeat runs; an effect the other way counts as inactive or inconclusive; also: nearly all actives have a fitted effect of over 50% in size; also: potency is read from the fitted curve at half-maximal effect; as to activity, negative = cytotoxicity: % is scaled to controls: 0 for no effect and ±100 for the full control effect)
Method in brief: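 Tet-on ROR gamma CHO cells were given compounds for 2 hr, then doxycycline hyclate at 1 uM final, and incubated 16 hr at 37 C. Viability was measured as ATP content by CellTiter-Glo luminescence.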

[6] = target: Nuclear receptor ROR-gamma (Homo sapiens) (UniProt P51449); assay: qHTS assay to identify small molecule antagonists of the retinoid-related orphan receptor gamma (ROR-gamma) signaling pathway (AID 1159521; active = well fitted curve in the direction sought with a large enough effect in the repeat runs; an effect the other way counts as inactive or inconclusive; also: nearly all actives have a fitted effect of over 50% in size; also: potency is read from the fitted curve at half-maximal effect)
Method in brief: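 Tet-on RORγ CHO cells carrying a ROR response element–luciferase reporter were pretreated with compounds for 2 h, then induced with 1 uM (final) doxycycline hyclate for 16 h at 37 C. Antagonism was read as decreased ONE-Glo luminescence.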

[7] = qHTS assay to identify small molecule agonists of the AP-1 signaling pathway - cell viability counter screen (AID 1159525); also: nearly all actives have a fitted effect of over 55% in size; also: potency is read from the fitted curve at half-maximal effect
Method in brief: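 Same-well cytotoxicity counter screen of the Tox21 10K library in ME-180 cells. The readout is ATP-dependent luminescence after 5 h compound treatment. Data are normalised to DMSO and tetra n-octyl ammonium bromide controls.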

[8] = qHTS assay to identify small molecule agonists of the vitamin D receptor (VDR) signaling pathway - cell viability counter screen (AID 743224; active = well fitted curve in the direction sought with a large enough effect in the repeat runs; an effect the other way counts as inactive or inconclusive)
Method in brief: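 Counter screen for cytotoxicity: VDR-bla cells at 2,000 cells/well, 16 h compound exposure, then CellTiter-Glo luminescence after the beta-lactamase measurement.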

[9] = target: Retinoic acid receptor RXR-alpha (Homo sapiens) (UniProt P19793); assay: qHTS assay to identify small molecule agonists of the RXR signaling pathway (AID 1159527); also: nearly all actives have a fitted effect of over 35% in size; also: potency is read from the fitted curve at half-maximal effect
Method in brief: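 GeneBLAzer RXR-alpha-UAS-bla HEK 293T cells in medium with 2% charcoal-stripped FBS, pre-incubated 5 hr at 37 C, then exposed to compounds 16 hr. Beta-lactamase reporter read by FRET substrate, 2 hr room temperature, 460/530 nm emission.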

[10] = qHTS assay to identify small molecule agonists of the AP-1 signaling pathway (AID 1159526); also: % is scaled to controls: 0 for no effect and ±100 for the full control effect

Chain of Retinoic acid receptor RXR-alpha (Homo sapiens) (P19793 whole entry, looked up): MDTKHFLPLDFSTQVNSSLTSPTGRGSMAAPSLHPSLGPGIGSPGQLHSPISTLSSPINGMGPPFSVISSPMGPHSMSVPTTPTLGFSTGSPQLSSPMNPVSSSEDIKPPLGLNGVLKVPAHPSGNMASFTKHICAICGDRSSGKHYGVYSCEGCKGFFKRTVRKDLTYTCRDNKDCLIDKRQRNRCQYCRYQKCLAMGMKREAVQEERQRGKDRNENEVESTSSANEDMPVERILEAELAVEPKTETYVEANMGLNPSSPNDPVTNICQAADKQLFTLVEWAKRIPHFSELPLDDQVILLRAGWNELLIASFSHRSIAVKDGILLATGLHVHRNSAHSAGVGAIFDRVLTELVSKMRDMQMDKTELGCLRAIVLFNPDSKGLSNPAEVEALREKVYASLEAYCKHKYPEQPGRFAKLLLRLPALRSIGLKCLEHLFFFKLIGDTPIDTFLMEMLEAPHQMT

NC(N)=NN=C(/C=C/c1ccc([N+](=O)[O-])o1)/C=C/c1ccc([N+](=O)[O-])o1
active: Potency [1] 10.7 µM | Potency [2] 13.4 µM | Potency [5] 2.11 µM | Potency [6] 7.5 µM | Potency [7] 21.3 µM
inactive: Potency [3] | outcome [4]

CCN(CC)CCNC(C(=O)OCCC(C)C)c1ccccc1 (configuration not stated)
inactive: Potency [8] | Potency [2] | Potency [3] | outcome [4] | Potency [5] | Potency [7] | Potency [9]

CC(C)(C)C(=O)OCOP(=O)(COCCn1cnc2c(N)ncnc21)OCOC(=O)C(C)(C)C
inactive: Potency [8] | Potency [1] | Potency [2] | Potency [3] | outcome [4] | Potency [5] | Potency [7] | Potency [10]

Cn1sccc1=O
inactive: Potency [1] | Potency [2] | Potency [3] | outcome [4] | Potency [7]
active: Potency [5] 61.1 µM | Potency [6] 30.6 µM

O=S1(=O)c2cccc3cccc(c23)N1CCCN1CCN(c2ccc(F)cc2)CC1
inactive: Potency [8] | Potency [1] | Potency [2] | Potency [3] | outcome [4] | Potency [5] | Potency [6] | Potency [7]

CCCCOC(=O)c1ccccc1C(=O)OCC(CC)CCCC (configuration not stated)
inactive: Potency [1] | Potency [2] | Potency [3] | outcome [4] | Potency [5] | Potency [6] | Potency [7]

CCCCCCCCCCCCCCCC(=O)OC/C=C(C)/C=C/C=C(C)/C=C/C1=C(C)CCCC1(C)C
inactive: Potency [1] | Potency [2] | Potency [3] | outcome [4] | Potency [5] | Potency [7] | Potency [10]

CN(c1nccc(=O)[nH]1)C1CCN(c2nc3ccccc3n2Cc2ccc(F)cc2)CC1
inactive: Potency [8] | Potency [1] | Potency [2] | Potency [3] | outcome [4] | Potency [5] | Potency [7] | Potency [10]

CC(C)NCC(O)COc1ccc(CC(N)=O)cc1 (configuration not stated)
inactive: Potency [1] | Potency [2] | Potency [3] | outcome [4] | Potency [5] | Potency [7] | Potency [10]

NC[C@H]1O[C@H](O[C@H]2[C@H](O)[C@@H](O[C@H]3O[C@H](CO)[C@@H](O)[C@H](N)[C@H]3O)[C@H](N)C[C@@H]2N)[C@H](O)[C@@H](O)[C@@H]1O
inactive: viability change, negative = cytotoxic [1] 9.2% [at 6.95 µM] | activity, negative = cytotoxic [2] -4.89% [at 6.95 µM] | activation [3] -2.16% [at 6.95 µM] | activity change, negative = cytotoxicity [4] -9.96% [at 6.95 µM] | activity, negative = cytotoxicity [5] 1.78% [at 8.39 µM] | activity change, negative = inhibition [6] -16.2% [at 8.39 µM] | viability change, negative = cytotoxic [7] -4.71% [at 6.97 µM] | activation [9] 3.4% [at 6.98 µM]

CC(C)(C)c1ccc(OCC2CO2)cc1 (configuration not stated)
inactive: Potency [1] | Potency [2] | Potency [3] | outcome [4] | Potency [5] | Potency [6] | Potency [7] | Potency [9]

CN(C)CC[C@@H](c1ccc(Br)cc1)c1ccccn1
inactive: Potency [8] | Potency [1] | Potency [2] | Potency [3] | outcome [4] | Potency [5] | Potency [7] | Potency [10] | Potency [9]

CCCC[C@H]1CN(CC2CCOCC2)C(=O)OC12CCN(C1(C)CCN(C(=O)c3c(C)ncnc3C)CC1)CC2
inactive: Potency [8] | Potency [1] | Potency [2] | Potency [3] | outcome [4] | Potency [5] | Potency [7] | Potency [10]

O=C1c2cccc(O)c2C(=O)c2c(O)cc(CO)cc21
inactive: Potency [8] | Potency [1] | Potency [2] | Potency [3] | outcome [4] | Potency [5] | Potency [7] | Potency [10]

N#CCc1cccc(C(F)(F)F)c1
inactive: Potency [8] | Potency [1] | Potency [2] | Potency [3] | outcome [4] | Potency [5] | Potency [6] | Potency [7]

CC(C)NCC(O)c1cc(O)cc(O)c1 (configuration not stated)
inactive: Potency [1] | Potency [2] | Potency [3] | outcome [4] | Potency [5] | Potency [6] | Potency [7] | Potency [9]

NCCCOCCOCCOCCCN
inactive: Potency [8] | Potency [1] | Potency [2] | Potency [3] | outcome [4] | Potency [5] | Potency [7] | Potency [10]
active: Potency [9] 43.6 µM

O=S1(=O)N=C(O)c2ccccc21
inactive: Potency [8] | Potency [1] | Potency [2] | Potency [3] | outcome [4] | Potency [5] | Potency [7] | Potency [10]

Cc1cc(C)c(S(=O)(=O)O)cc1N=Nc1cc(S(=O)(=O)O)c2ccccc2c1O
inactive: Potency [8] | Potency [1] | Potency [2] | Potency [3] | outcome [4] | Potency [5] | Potency [7] | Potency [10] | Potency [9]

COc1ccc2[nH]c(S(=O)Cc3ncc(C)c(OC)c3C)nc2n1 (configuration not stated)
inactive: Potency [8] | Potency [2] | Potency [3] | outcome [4] | Potency [5] | Potency [7] | Potency [10]

O=S(=O)(O)c1ccc(O)c2ncccc12
inactive: Potency [8] | Potency [1] | Potency [2] | Potency [3] | outcome [4] | Potency [5] | Potency [7] | Potency [10]

O=C(O)Cn1c(C(=O)Nc2nc(-c3ccccc3Cl)cs2)cc2ccccc21
inactive: Potency [8] | Potency [1] | Potency [2] | Potency [3] | outcome [4] | Potency [5] | Potency [6] | Potency [7]

C[Si](C)O[Si](C)(C)O[Si](C)(C)O[Si](C)C
inactive: Potency [8] | Potency [1] | Potency [2] | Potency [3] | outcome [4] | Potency [5] | Potency [7] | Potency [10]

COc1cc(C(C)(C)C)c(O)c(C(C)(C)C)c1
inactive: Potency [1] | Potency [2] | Potency [3] | outcome [4] | Potency [5] | Potency [6] | Potency [7]
